HP1b binding inh: HTS for Inhibitors of HP1-beta Chromodomain Interactions with Methylated Histone Tails; Potency, µM (top dose mostly 114 µM), inactives show at the highest dose activity change, negative = inhibition, hits mostly inhibitors; 0.56% of 390,000 active; Chromobox protein homolog 1 (Homo sapiens), P83916; AlphaScreen HP1-beta / biotin-H3K9me3 peptide binding; also: nearly all actives have a fitted effect of over 70% in size
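Compound inhibition of the preformed complex between 50 nM HP1-beta and 50 nM biotinylated H3K9me3 peptide was read by AlphaScreen. Buffer was PBS pH 7.4 with 0.01% Tween-20. Incubations ran 30 min at room temperature, with 10 ug/mL donor/acceptor beads.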
BAZ2B inh: qHTS Assay for Inhibitors of BAZ2B; Bromodomain adjacent to zinc finger domain protein 2B (Homo sapiens), Q9UIF8; AlphaScreen BAZ2B-H3K14Ac peptide displacement; Potency, µM (highest dose often 114 µM), without a hit: top-dose activity change, negative = inhibition, actives largely listed as inhibitors; 4.4% of 360,000 active; also: % is scaled to controls: 0 for no effect and ±100 for the full control effect; nearly all actives have a fitted effect of over 60% in size
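In this displacement format the biotinylated H3(5-23) peptide acetylated at Lys14 serves as ligand at 50 nM, with BAZ2B at 50 nM in PBS pH 7.4 containing 0.01% Tween-20. Donor and acceptor beads are 10 ug/mL final.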
G9a inh: qHTS Assay for Inhibitors of Histone Lysine Methyltransferase G9a | Potency, µM (doses to about 102 µM), for inactives: top-dose activity, negative = inhibition, usual class: inhibitors | 8.8% of 350,000 active | G9a H3K9 monomethylation, AlphaScreen, 2 h | AID 504332, 2011; also: % is scaled to controls: 0 for no effect and ±100 for the full control effect; nearly all actives have a fitted effect of over 75% in size
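G9a (20 nM) preincubated 15 min RT with compounds, then 500 nM biotinylated H3K9 peptide and 20 uM SAM added; 2 h RT reaction. Monomethyl-H3K9 product detected by AlphaScreen with anti-H3K9me1 antibody, streptavidin donor and anti-rabbit IgG acceptor beads.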
JMJD2A Tudor inh: qHTS Assay for Inhibitors of JMJD2A-Tudor Domain; AID 504339, 2011; AlphaScreen JMJD2A-Tudor / H3K4me3 peptide binding; 4.4% of 390,000 active; Potency, µM (doses to about 114 µM), for the others: at the highest dose activity change, negative = inhibition, usual class: inhibitors; also: % is scaled to controls: 0 for no effect and ±100 for the full control effect; nearly all actives have a fitted effect of over 50% in size
Target sequence (O75164 whole entry, looked up, the tested form may be a part): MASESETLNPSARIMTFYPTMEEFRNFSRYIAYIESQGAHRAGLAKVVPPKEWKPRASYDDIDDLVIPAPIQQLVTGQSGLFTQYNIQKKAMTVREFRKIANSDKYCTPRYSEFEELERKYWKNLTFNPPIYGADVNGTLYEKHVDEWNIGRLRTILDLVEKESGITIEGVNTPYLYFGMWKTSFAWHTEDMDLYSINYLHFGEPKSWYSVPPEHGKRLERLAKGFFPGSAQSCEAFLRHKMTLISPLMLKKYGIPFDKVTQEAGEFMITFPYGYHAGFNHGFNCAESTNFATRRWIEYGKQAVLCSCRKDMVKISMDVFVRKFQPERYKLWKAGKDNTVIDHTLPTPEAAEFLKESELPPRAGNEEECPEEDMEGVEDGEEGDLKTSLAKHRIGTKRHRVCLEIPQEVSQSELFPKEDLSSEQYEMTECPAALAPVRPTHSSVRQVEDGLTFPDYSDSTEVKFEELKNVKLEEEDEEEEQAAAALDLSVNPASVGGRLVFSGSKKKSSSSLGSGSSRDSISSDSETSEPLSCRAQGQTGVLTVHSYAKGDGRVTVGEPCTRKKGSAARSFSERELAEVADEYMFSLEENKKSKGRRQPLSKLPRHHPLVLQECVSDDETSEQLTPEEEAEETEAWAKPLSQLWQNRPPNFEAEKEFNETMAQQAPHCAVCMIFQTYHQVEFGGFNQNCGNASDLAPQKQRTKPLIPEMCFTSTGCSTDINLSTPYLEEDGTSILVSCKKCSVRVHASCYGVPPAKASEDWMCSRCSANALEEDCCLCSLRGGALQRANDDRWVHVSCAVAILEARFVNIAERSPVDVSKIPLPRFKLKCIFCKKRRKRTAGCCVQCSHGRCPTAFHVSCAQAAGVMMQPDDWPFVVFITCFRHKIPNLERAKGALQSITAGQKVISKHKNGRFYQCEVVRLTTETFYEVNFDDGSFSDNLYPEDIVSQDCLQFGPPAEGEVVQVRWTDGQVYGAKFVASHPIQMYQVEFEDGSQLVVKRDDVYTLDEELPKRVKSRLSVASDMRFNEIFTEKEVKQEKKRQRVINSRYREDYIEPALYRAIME
Sfp PPTase inh: qHTS Assay for Inhibitors of Bacillus subtilis Sfp phosphopantetheinyl transferase (PPTase). 4'-phosphopantetheinyl transferase ffp (Bacillus subtilis), Q9F4F7. Biochemical Sfp PPTase activity, qHTS. Potency, µM, for inactives: largest response in the series, negative = inhibition, hits mostly inhibitors. 3.5% of 310,000 active;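 also: the enzyme is Sfp with the accession as filed and its product quenches rhodamine fluorescence; 0% = enzyme reaction without inhibitor and -100% = no enzyme wells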
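Sfp 15 nM + cpd, 15 min RT; start w/ rhodamine-CoA 5 uM, BHQ-2-YbbR 12.5 uM (final); 50 mM Hepes pH 7.6, 10 mM MgCl2, 0.01% NP-40, 0.01% BSA; read 525/598 nm at 0 and 30 min.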
PLK1 PBD inh: qHTS for Inhibitors of PLK1-PDB (polo-like kinase 1 - polo-box domain): Primary Screen. Potency, µM, for the others: max response, negative = inhibition, actives largely listed as inhibitors. AID 720504, 2013. Plk1 PBD binding of FITC phosphopeptide, fluorescence polarization. Serine/threonine-protein kinase PLK1 (Homo sapiens), P53350. 2.8% of 360,000 active; also: series mostly up to about 57 µM; % is scaled to controls: 0 for no effect and ±100 for the full control effect; nearly all actives have a fitted effect of over 65% in size
The depositor's hits bear a star; ? = inconclusive; / = not tested or not shown; [ ] = dose if it differs, or a comment. Only some compounds are listed: those with a hit (about 12% of all), similar ones and a draw of the others. Calls follow the shape of the dose curve; as a rule, active = well fitted curve in the direction sought with a large enough effect; inconclusive = small, poorly fitted or top-dose-only effect, or another doubt; inactive = no such curve, though single readings can be large; an effect the other way counts as inactive or inconclusive. Potency is read from the fitted curve at half-maximal effect.

SMILES | HP1b binding inh | BAZ2B inh | G9a inh | JMJD2A Tudor inh | Sfp PPTase inh | PLK1 PBD inh
Cc1cccc(NC(=O)Cn2c(=O)oc3ccccc32)c1 | 69% | -5% | 35%[12.7 µM] | -2%[11.4 µM] | 4% | -7%
Cc1ccc(C(=O)Nc2cccc(NC(=O)c3ccc(C)c([N+](=O)[O-])c3)n2)cc1[N+](=O)[O-] | -10% | 2% | 8% | -33% | -22% | 3%
Cc1[nH]c2ccccc2c1CN1CCc2ccccc2C1 | -39% | ? | 13µM* | 40µM* | -22% | -4%
CCCc1ccc(S(=O)(=O)N2CCC(c3nnc(-c4cccc(C)c4)o3)CC2)cc1 | 27% | -2% | 8.9µM* | -16% | / | /
CC(=O)c1ccc(N2CCN(CC3CCCCC3)CC2)cc1 | ? | ? | 50µM* | 35µM* | -26% | -18%
CCOC(=O)c1ccc(NC(=O)C(Cc2ccccc2)NS(=O)(=O)c2ccc(Br)s2)cc1 (stereo not given) | 26% | -20% | -34%[59 µM] | -12% | / | /
Cc1cccc(N(Cc2cc3ccccc3[nH]c2=O)C(=O)c2ccco2)c1C | 19% | -6% | 3%[12.7 µM] | -10% | 79µM* | -2%
Cc1ccc(-c2noc(CN3CCN(C(c4ccccc4)c4ccccc4)CC3)n2)cc1 | 28% | -4% | -42% | -15% | -7% | -6%
Nc1ccc2nc(CCCCCCCCc3nc4ccc(N)cc4[nH]3)[nH]c2c1 | 4% | 22µM* | 32µM* | 50µM* | -1% | -12%
COc1cc(/C=N/NS(=O)(=O)c2ccc(C(C)(C)C)cc2)cc([N+](=O)[O-])c1O | ? | ? | 18µM* | 56µM* | -5% | ?
CC(C)Nc1cc(N2CCN(C3CCCCC3)CC2)c2noc3c2c1C(=O)c1ccccc1-3 | ? | 13µM* | ? | 22µM* | / | /
CCCCOc1cccc(C(=O)O)c1 | 34% | -38% | -2%[12.7 µM] | -24% | 3% | -8%
COc1ccc(OCC(O)Cn2c(=N)n(CCN3CCCCC3)c3ccccc32)cc1 (stereo not given) | ? | -6% | ? | ? | 10% | 2.7µM*
Cc1cc(C)c(OCCN2CCOCC2)c(Cl)c1 | ? | ? | 32µM* | 28µM* | -12% | -4%
CCOCC(=O)N1CCN(c2ccccc2OC)CC1 | 42% | -13% | 8%[59 µM] | -10%[11.4 µM] | 11% | -4%
COc1cccc(CNCc2ccc(SC)cc2)c1OC | ? | ? | 22µM* | 13µM* | -18% | 1%
CN(C)c1ccc(-c2ccc3ncnc(NC4CC4)c3c2)cc1 | / | / | 1%[0.501 µM] | / | 14% | /
O=C(Nc1ccc(O)c(C(=O)O)c1)Oc1ccccc1 | 29% | -1% | 50µM* | -21% | ? | -27%
Clc1cc(Cl)c2nc(N3CCCC3)sc2c1 | 157% | / | / | 28%[57.1 µM] | / | -5%
CCOC(=O)/C(C#N)=C1/C=Nc2ccccc2N1 | 19% | -39% | -9%[12.7 µM] | -13% | 11% | -1%
COc1ccc(CN(C)C(=O)/C=C/[C@H]2O[C@@H](n3cc(C)c(=O)[nH]c3=O)C[C@@H]2O)cc1OC | / | / | / | / | / | -8%
OCC[C@@H]1C[C@H](O)[C@@H](O)[C@]2(OCc3ccccc32)O1 | 23% | -16% | -2% | -16% | 8% | -9%
Cn1c(CCc2nc3ccccc3[nH]2)n[nH]c1=S | 17% | 0% | ? | 7.9µM* | ? | -20%
